# Source: ChEMBL document CHEMBL3988442, “University of Dundee, Small-Polar-MMV Screening Library” (2021)
# Out of some 48,000 compounds screened, about 13,000 (27%) showed an effect of 50% or more. The list shows a part of the results.
# Tested on: Wolbachia pipientis
# Assay: Anti-Wolbachia Cell-Based Screen
# Format: functional
# Parameters: scale not given: in the data most compounds retested in dose-response had high values
# Conditions: 5 µM
row,SMILES,Percent Effect [%]
1,O=C(Nc1cccc2ccccc12)N1CCC(N2CCSCC2)CC1,-0.7759
2,CCc1nc2n(n1)CC(NCc1noc(-c3ccccc3)n1)CC2 (stereo not given),-10.54
3,CCOCc1nc2c(c(NC(CC)c3ccnn3C)n1)CCNCC2 (stereo not given),-1.595
4,Cc1[nH]c2ccccc2c1-c1ccnc(N[C@@H](CO)C(C)C)n1,99.82
5,Cc1ccc(CN2Cc3nnn(C)c3C(COCC3CC3)C2)o1.O=C(O)C(F)(F)F (stereo not given),1.722
6,CCOC(=O)CSc1ccc(-c2nc(C)no2)cn1,-12.26
7,CN1CCCC(N2CCN(c3nc4ccccn4c3C#N)CC2)C1 (stereo not given),6.11
8,O=C(CCn1cncn1)NC1CCc2nccn2C1 (stereo not given),104.2
9,Cc1cc(NC(=O)N(CCC#N)CCCN(C)C)ccc1F,-0.7911
10,CC(C)(C)c1n[nH]c(C2CN(C(=O)Cn3ccccc3=O)CCO2)n1 (stereo not given),103.2
11,CC(C)c1cc(C(=O)NCC2CCCN(c3ncccn3)C2)n(C)n1 (stereo not given),135
12,O=S(=O)(NCCNc1ccc(-n2cccc2)nn1)c1cccs1,19
13,Cc1nc(CN(C)C2CCN(Cc3ccc(C(N)=O)cc3)C2)no1 (stereo not given),137.1
14,CCc1nccn1-c1cncc(C2CCCN2Cc2cccnc2)n1 (stereo not given),-2.141
15,CCOc1ccc(CC(=O)N2CCN(c3nccn3C)CC2)cc1.Cl,-3.351
16,COCCN(C)C(=O)c1nc2c(s1)CCCN2c1ncccn1,-1.851
17,Cn1cc(CN2CCCN(C(=O)c3cc(Cl)cn3C)CC2)cn1,-17.2
18,O[C@@H]1CN(c2nc3ccccc3o2)CC[C@H]1c1ccc2c(c1)OCO2,107.9
19,Cc1cc(C(F)(F)F)nc(C2COCCN2S(C)(=O)=O)n1 (stereo not given),108.9
20,CN(C)C(CNC(=O)CCNC(=O)OCC(F)(F)F)c1ccsc1 (stereo not given),-11.09
21,Cc1noc(C)c1C(=O)NCc1ccc(N2CCOC(C)C2)nc1 (stereo not given),6.815
22,Cc1cc(C2CCN(C(=O)c3cnn(C)c3)CC2)ccn1,94.31

row,SMILES,Percent Effect [%]
1,CN(C)CC1CN(c2ccc(C#N)cn2)CCO1 (stereo not given),-4.596
2,CC(=O)N1CCCn2c(nc(CNS(=O)(=O)C3CC3)cc2=O)C1,-2.795
3,CC(C)CCn1nc2ccc(S(=O)(=O)N3CCOCC3)cn2c1=O,120.3
4,Cc1nc(CNCC(O)COc2ccc3c(c2)OCO3)cs1 (stereo not given),-10.52
5,Cn1cnc(-c2nc(C(=O)NCCN3CCOCC3)c3ccccn23)c1,-34.35
6,CC(=O)N1N=C(c2ccccc2)OC1C(=O)NCCc1cccc(Cl)c1 (stereo not given),1.222
7,COC(=O)NCC(=O)N1CCCC1c1nc(-c2ccccc2F)c[nH]1 (stereo not given),0.1259
8,Cc1cc(C)nc(NC(=O)C(C)Oc2ccc3c(c2)OCO3)n1 (stereo not given),15.82
9,O=C(O)C(F)(F)F.O=C(c1ccco1)N1C[C@H]2CCCN(Cc3cccs3)[C@H]2C1,-3.839
10,CC(C)CC1SCC(=O)Nc2c1cnn2C(C)C (stereo not given),1.479
11,CS(=O)(=O)N[C@@H]1CN(Cc2ccco2)C[C@@H]2CCCO[C@@H]21.O=C(O)C(F)(F)F,1.285
12,CN1CCCN(S(C)(=O)=O)c2cc(F)ccc21,-11.53
13,COc1cccc(-c2cc(NCCN(C)C)nc3[nH]ccc23)n1,-69.14
14,CNCc1cn(C2CCN(CCC(C)c3ccccc3)CC2)nn1 (stereo not given),95.9
15,COc1ccc(C2CCCN2C(=O)c2ccc(=O)n(C)c2)cc1OC (stereo not given),-4.846
16,CC(C)(C)CC(=O)N1CCC(n2cc(C3(O)CCCC3)nn2)CC1,20.32
17,COCCCSc1ccc(NCc2cscn2)cc1,-5.261
18,Cc1ccc(C(=O)NCC2Cc3ccccc3O2)cc1S(C)(=O)=O (stereo not given),-52.49
19,O=c1oc(-c2ccc(F)cc2)nn1CC1CCCCO1 (stereo not given),-16.49
20,CC(=O)Nc1nc(C(=O)N2CCCC(n3ccnc3)C2)cs1 (stereo not given),-0.04658
21,CS(=O)(=O)CCCC(=O)Nc1cc(Cl)c(Cl)cn1,1.598
22,Cn1cnc2c1CCN(Cc1nc(COc3ccc(F)cc3)no1)C2,1.894

row,SMILES,Percent Effect [%]
1,CC(C)(O)CN1CCN(C(=O)C2CSc3ccccc3O2)CC1 (stereo not given),-0.7844
2,COCCCC1(CO)CCCN(C(=O)c2cnc3c(c2)CCCC3)C1 (stereo not given),-5.76
3,O=C(CCc1ccccc1)N1CCCC(c2n[nH]c3nccnc23)C1 (stereo not given),111
4,CN1CC(c2ccccc2)CC12CCN(C(=O)c1ccc(Cl)cc1)CC2 (stereo not given),-14.14
5,CCOCCNc1nc(C2CCCC2)nc2c1cnn2C,-2.506
6,CC(C)[C@H]1CN(C2Cc3ccccc3C2)C[C@@H]1NS(=O)(=O)N(C)C,-3.523
7,CCNc1cc2c(nn1)CCN(C(=O)Cc1ccc(C)s1)C2,107.9
8,Cc1cc(C(=O)N2CCN(c3nc4c(C(C)C)cccc4s3)CC2)no1,100.9
9,COc1cccc2c1OCC(NCc1cnn(-c3ccccc3F)c1)C2 (stereo not given),-11.75
10,Cc1cccc(OCCC(=O)N(C)CC(C)C#N)c1C (stereo not given),20.16
11,N#Cc1cnc(N2Cc3cnn(Cc4ccc(F)cc4)c3C2)nc1N,-0.8846
12,CCOCCN1CCN(CC2(O)CCCCC2)CC1,-2.649
13,O=C(O)C(F)(F)F.O=C(c1ccco1)N1CCOCC2(C1)CN(c1cccnc1)C(=O)CO2 (stereo not given),102.4
14,CC(CNC(=O)c1cnc[nH]1)Oc1ccc(Cl)cc1 (stereo not given),110.7
15,Cc1cnc(N2CC[C@@H]3CN(CCC(C)C)S(=O)(=O)[C@@H]3CC2)nc1,7.109
16,COc1cc(CN(C)C(=O)NCc2ccccn2)ccc1SC,-14.77
17,Cn1cc(CN2CCOC(CCNC(=O)c3ccsc3)C2)cn1 (stereo not given),-1.141
18,CC(C)(C)S(=O)(=O)c1ccc(N2CCN(c3ccccn3)CC2)nn1,14.84
19,O=C(O)c1ccccc1-c1c(-c2ccccc2)ncn1CC1CCCO1 (stereo not given),-2.227
20,CC(=O)N1CCCC(c2ccc(CO)c(-c3c(C)noc3C)n2)C1 (stereo not given),98.56
21,O=C1CN(Cc2nnc(-c3ccc(Br)cc3)o2)CCN1,-13.92
22,CN1CCCCC12CCN(C(=O)c1cccn1C)CC2.O=C(O)C(F)(F)F,-9.83

row,SMILES,Percent Effect [%]
1,Cc1ccc(O)c(C(=O)NCCS(=O)(=O)Cc2ccccc2)c1,0.3485
2,CSC(C)C(=O)N1CCCN(Cc2cnn(C(C)C)c2)CC1 (stereo not given),-3.847
3,Cc1nc2c(C#N)cnn2c(C)c1CCC(=O)N(C)C1CC1,-17.24
4,COc1ccc(C(=O)C2CCCN(c3cc(N)ncn3)C2)c(C)c1 (stereo not given),-12.01
5,Cc1cc(CN2CC[C@H]3C(=O)N(c4cccnc4)CCO[C@H]3C2)no1,-10.41
6,Cc1sc(-n2cnnn2)c(C(=O)NC(C)C)c1C,78.35
7,Cc1ccc(CN2CC3(CCN(C(=O)C4CC4)CC3)CC2C(=O)O)o1 (stereo not given),-15.03
8,Cc1ccc(Sc2ccc(N3CCC(C(=O)O)CC3)nn2)cc1,6.07
9,CCC(C)(NCC(=O)N(c1ccccc1)C(C)C)c1nc(C)cs1 (stereo not given),-6.604
10,CN1CCN2CCN(Cc3ccccc3Cn3cccn3)CC2C1 (stereo not given),-0.2104
11,Cc1nc(C)c(C(=O)N2CCCC2(C)C(=O)NC2CCCC2)s1 (stereo not given),95.95
12,O=C1NC(c2ccccc2)=N[C@@]12CC[C@@H]1CN(S(=O)(=O)C3CC3)C[C@@H]12,2.973
13,COCCCNC(=O)NCc1ccc(C)cc1,9.073
14,Cc1csc2ncn(C(C)Cc3cccnc3)c(=O)c12 (stereo not given),-2.167
15,O=C(Cn1cccn1)NCC1CCCN(Cc2ccccc2)C1 (stereo not given),8.029
16,Cc1nn(CC(=O)N2CCC3(CN(C)C(=O)O3)C2)c(=O)c2ccccc12 (stereo not given),94.98
17,Cn1nccc1C1CCN(Cc2cnn(-c3ccccc3)n2)CC1,-1.945
18,COc1ccc(C[C@H]2CN(c3cc(OC)ncn3)CC[C@H]2OC)cc1.O=C(O)C(F)(F)F,-1.133
19,Clc1ccc(-n2cc(CNC3CCc4ncnn4C3)cn2)cc1 (stereo not given),-12.36
20,Br.COc1ccc(OCCc2cc(C3CCN(CC(C)C)C3)n[nH]2)cc1 (stereo not given),140.6
21,CC(C)c1cc(C(=O)N2CCN(Cc3ccsc3)CC2)n[nH]1,8.435
22,CC(NCCCc1cnn(C)c1)c1ccc(Br)s1 (stereo not given),0.1879

row,SMILES,Percent Effect [%]
1,COCC(O)CN1CCC(=O)N(CC=C(C)C)Cc2ccccc21 (stereo not given),122.6
2,Cc1csc(C(C)(C)NCCCS(C)(=O)=O)n1,-31.79
3,O=c1[nH]c2ccccc2c(=O)n1Cc1nnnn1C1CC1,-11.16
4,Cc1ccc(C(=O)NCC2(O)CCOCC2)cc1F,-12.72
5,Cc1noc(C)c1C(=O)N1CC[C@H]2C[C@@H](c3ccncn3)O[C@@H]2C1,-6.202
6,CN(Cc1cccnc1)C1CC2(CCN(C(=O)c3cscn3)CC2)C1,-13.69
7,O=C(c1ccc2nccn2c1)N1CCC(CCn2cccn2)CC1,-0.54
8,Cn1cccc1C(=O)NC1CCN(c2ccc(OC(F)(F)F)cc2)CC1,-13.65
9,O=C(c1ccc[nH]1)N1C[C@H](OCc2cccnc2)[C@H]2COC[C@H]21,-9.205
10,Cc1nc(CCNC(=O)C2CC(=O)N(C(C)C)C2)sc1C (stereo not given),-29.36
11,Cc1cccc(-n2nc(CC(C)C)nc2CCC(=O)N(C)C)c1,1.155
12,Cc1ccc(C(=O)O)cc1S(=O)(=O)Nc1nn(-c2ccccc2)cc1C,-18.22
13,Cc1ncccc1C(=O)NCc1ccccc1CN(C)Cc1ccco1,15.52
14,CC1c2cc(F)ccc2CCN1CCCS(=O)(=O)C(C)C (stereo not given),-15.92
15,Cc1ccc(C2CSCCN2CC(=O)N2CCOCC2)cc1 (stereo not given),2.726
16,COCCN(Cc1ccc(OC)nc1)Cc1cccs1,6.12
17,O=C1CC2(CCN(C(=O)c3ccccn3)CC2)Oc2c(Br)cc(Br)cc21,106.1
18,CCC(=O)Nc1ccc(C(C)NC(=O)COC)cc1 (stereo not given),92.17
19,O=S(=O)(CC1CCCCC1)NCc1ccc(O)nc1,-3.814
20,COc1c(C2CCCN2C(=O)c2cnc(C)cn2)c(C)nn1C (stereo not given),86.16
21,CN1CCc2nc(C3CCCN(C(=O)CC4CCCCC4)C3)ncc2C1 (stereo not given),117.4
22,Cc1ccc(C(=O)N(Cc2ccc(F)cc2F)C2CC2)c(=O)[nH]1,-11.26
